# Screening data deposited in PubChem by National Center for Advancing Translational Sciences (NCATS).
# Rows were chosen to be rich in hits. Some 7.3% of all compounds tested hit in one or more screens of this group.
# Gal4-VP16 FLuc = VP16 counterscreen qHTS for inhibitors of ROR gamma transcriptional activity; Drosophila S2 Gal4-VP16 UAS-luciferase, luminescence, 20 h; Potency, µM (top dose mostly 53.6 µM), for the others: top-dose activity, negative = inhibition, actives largely listed as inhibitors; 3.5% of 310,000 active;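 note: Gal4-VP16 expression switched on by copper sulfate through the metallothionein promoter; nearly all actives have a fitted effect of over 50% in size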
# RORgamma inh = qHTS for inhibitors of ROR gamma transcriptional activity. 5.4% of 310,000 active. Potency, µM (top dose mostly 53.6 µM), for the others: at the top dose activity change, negative = inhibition, actives largely listed as inhibitors. AID 2551, 2010. Nuclear receptor ROR-gamma (Mus musculus), P51450. Drosophila S2 Gal4-RORgamma UAS-luciferase reporter, 20 h; note: nearly all actives have a fitted effect of over 60% in size
# Target sequence (P51450 whole entry, looked up, the tested form may be a part): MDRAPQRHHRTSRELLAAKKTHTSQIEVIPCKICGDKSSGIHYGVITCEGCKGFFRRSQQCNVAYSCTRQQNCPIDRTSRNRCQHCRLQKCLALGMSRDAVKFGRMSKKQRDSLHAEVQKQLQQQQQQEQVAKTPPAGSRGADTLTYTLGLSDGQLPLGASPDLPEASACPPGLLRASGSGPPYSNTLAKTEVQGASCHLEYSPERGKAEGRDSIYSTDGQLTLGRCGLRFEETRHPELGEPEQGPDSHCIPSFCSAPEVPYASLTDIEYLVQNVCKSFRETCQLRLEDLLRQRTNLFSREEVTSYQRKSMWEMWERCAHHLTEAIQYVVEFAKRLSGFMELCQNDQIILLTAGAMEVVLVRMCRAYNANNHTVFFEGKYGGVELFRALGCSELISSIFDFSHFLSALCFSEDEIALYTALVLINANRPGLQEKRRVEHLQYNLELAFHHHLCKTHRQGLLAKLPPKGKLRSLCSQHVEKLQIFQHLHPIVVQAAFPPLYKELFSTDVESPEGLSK
#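 Stable Schneider cell line, Gal4 DNA-binding domain fused to ROR gamma, UAS-luciferase. Cmpd 1 hr RT → CuSO4 700 uM final → 20 hr RT → luciferase reagent 10 min → luminescence.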
# Tau ThT inhib = qHTS for Inhibitors of Tau Fibril Formation, Thioflavin T Binding; recombinant tau K18 P301L, heparin-induced fibrillization, ThT fluorescence; Potency, µM (top dose mostly 57.4 µM), for the others: top-dose activity, negative = inhibition, actives largely listed as inhibitors; 2.1% of 270,000 active; note: nearly all actives have a fitted effect of over 55% in size
# Target sequence (P10636 561-689 P618L limits assumed): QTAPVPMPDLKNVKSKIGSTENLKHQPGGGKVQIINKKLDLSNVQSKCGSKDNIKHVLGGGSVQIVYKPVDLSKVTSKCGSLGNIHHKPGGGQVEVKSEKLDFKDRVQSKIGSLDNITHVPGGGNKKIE
#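 Using a mix of unlabeled (15 uM) and Alexa 594-labeled (0.24 uM) tau K18 P301L, heparin-triggered fibrillization over 6 hr at 37 C was scored by ThT fluorescence.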
# Tau FP inhib = qHTS for Inhibitors of Tau Fibril Formation, Fluorescence Polarization; 0.39% of 280,000 active; Potency, µM (highest dose often 57.7 µM), for the others: top-dose activity, negative = inhibition, usual class: inhibitors; K18 P301L tau heparin fibrillization, Alexa594 FP, 6 h; Microtubule-associated protein tau (Homo sapiens), P10636; note: nearly all actives have a fitted effect of over 55% in size
#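 Human tau K18 […] P301L fragment, 15 uM unlabeled plus 0.24 uM Alexa 594-labeled tau (final), with compound and 20 uM heparin in 100 mM sodium acetate pH 7; 6 hr at 37 C, then Alexa 594 FP read.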
# Tau fluor counter = Counterscreen qHTS for Inhibitors of Tau Fibril Formation, Fluorescence Polarization. tau K18 P301L Alexa594 fluorescence, heparin fibrillization. Potency, µM (highest dose often 57.7 µM), for inactives: at the top dose activity change, negative = decrease. 0.93% of 280,000 active; note: nearly all actives have a fitted effect of over 55% in size
#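 Human tau K18 P301L (15 uM unlabeled, 0.24 uM Alexa 594-labeled) in 100 mM sodium acetate pH 7 with 20 uM heparin, 6 hr at 37 C. ThT 30 uM added, 1 hr ambient; Alexa 594 FP and total fluorescence read at 555/632 nm.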
# * marks the source's active call; other numbers are inactive results; ? = inconclusive; nt = not tested or not shown; [ ] = dose if it differs, or a comment. Calls come from the whole dose curve; as a rule, active = well fitted curve in the direction sought with a large enough effect; inconclusive = small, poorly fitted or top-dose-only effect, or another doubt; inactive = no such curve, though single readings can be large; an effect the other way counts as inactive or inconclusive. % is set by controls: 0 for no effect and ±100 for the full control effect; potency is the fitted concentration of half-maximal effect.
SMILES,Gal4-VP16 FLuc,RORgamma inh,Tau ThT inhib,Tau FP inhib,Tau fluor counter
CC(C)c1ccc(NC(=S)NN2CCN(C)CC2)cc1,14.3%,11.2µM*,-2.6%,-1.7%,-1.8%
O=C(O)c1ccc(-c2nc3ccccc3s2)o1,1.2%,1.2%,8.3%,-3.4%,1.3%
COc1ccc(C(=O)NC(=S)Nc2ccc(Cc3ccncc3)cc2)cc1,?,?,?,-1.9%,-23.7%
CCCCCCC1CC(=O)NC(=S)N1 (configuration not stated),?,8.91µM*,7.1%,-2.8%,2.0%
CCOC(=O)C(=Cc1ccccc1)C(=O)OCC,12.6µM*,12.6µM*,nt,nt,nt
Cc1nc2ncccn2c1-c1csc(Nc2ccc(O)cc2)n1,22.1%,-41.5%,10µM*,6.8%,?
CCOC(=O)C1=NN(C(=O)COc2ccccc2)C(O)(c2ccc(Cl)cc2)C1 (configuration not stated),11.2µM*,3.55µM*,-4.9%,1.0%,-5.4%
Cc1cccc(C)c1NC(=O)CN(C)S(=O)(=O)c1ccc2c(c1)n(C)c(=O)c(=O)n2C,nt,nt,2.1%,1.1%,3.7%
COc1ccc2c(c1)c1c(c(=O)n(Cc3ccccc3)c(=O)n1CC(=O)NCc1ccc(C)cc1)n2C,nt,nt,-3.0%,0.6%,-10.2%
O=C(N/N=C/c1ccccn1)c1cc([N+](=O)[O-])cc([N+](=O)[O-])c1,4.47µM*,3.55µM*,-16.9%,-2.4%,-15.8%
CCOc1ccc(/C=N/Nc2ccccn2)cc1,?,11.2µM*,?,10.6%,-23.5%
CCOC(=O)CSc1nc2ccccc2c(=O)n1NC(=O)c1ccccc1,-3.4%,-22.1%,-3.1%,?,-10.8%
Cc1cccc(-c2nc(SCC(=O)Nc3ccc4c(c3)OCCO4)c(-c3ccccc3)[nH]2)c1,nt,nt,-13.8%,2.0%,8.91µM*[quencher]
COc1ccccc1C(=O)Nc1sc(Nc2ccccc2)nc1C(N)=O,nt,nt,3.16µM*,?,7.08µM*[quencher]
Cc1cc(SCC(=O)Nc2nsc(-c3ccc(C(C)(C)C)cc3)n2)nc2ccccc12,nt,nt,-13.1%,-3.1%,-13.2%
C=CCNC(=O)N1CCc2nc(COc3ccccc3)c3c(c2C1)CO[C@@H](C)C3,nt,nt,-4.8%[11.5 µM],-1.0%[11.6 µM],-8.8%[11.6 µM]
COc1ccc(OC)c(NC(=S)N2CCCC2)c1,2.7%,-5.7%,nt,nt,nt
CC(Oc1ccccc1Br)C(=O)N1CCc2ccccc21 (configuration not stated),3.3%,14.1µM*,-15.4%,2.4%,-26.9%
CCN(CC(=O)Nc1cccc(S(=O)(=O)N2CCCC2)c1)CC(=O)Nc1ccccc1OC,-3.4%,11.2µM*,2.2%,3.4%,-9.4%
C=CCn1c(SCC(=O)Nc2sccc2C(N)=O)nc2sc(C)c(C)c2c1=O,22.0%,10.4%,?,-1.4%,-5.8%
Cn1c(=O)c2c(nc(Oc3ccccc3)n2Cc2c(Cl)cccc2Cl)n(C)c1=O,nt,nt,-1.9%,1.0%,1.0%
Cc1ccccc1Br,2.2%,-2.3%,nt,nt,nt
Cc1ccc(C2CC2/C(=N/O)c2ccc(F)cc2)cc1 (configuration not stated),-5.3%,15.7%,nt,nt,nt
Cc1ccc(C)c(NC(=S)NCc2cccs2)c1,11.2µM*,3.98µM*,4.8%,7.4%,2.8%
CC1CCN(Cc2c(C(=O)N/N=C/c3cc(Br)ccc3O)nnn2-c2nonc2N)CC1,7.08µM*,3.55µM*,nt,nt,nt
SMILES,Gal4-VP16 FLuc,RORgamma inh,Tau ThT inhib,Tau FP inhib,Tau fluor counter
COc1ccc(N=C2S/C(=C\c3ccc(OC(C)C(=O)O)c(OC)c3)C(=O)N2CCc2c[nH]c3ccccc23)cc1 (configuration not stated),4.9%,43.7%,28.2µM*,-2.1%,?
CCN(CC)c1ccc(CNc2nc3ccccc3n2CCN2CCOCC2)cc1,-13.5%,11.2µM*,-11.5%,7.0%,-16.7%
Cc1sc2ncnc(SCC(=O)NC(=O)c3cccn3C)c2c1C,-7.0%,4.47µM*,?,2.7%,-14.5%
CCN1CCN(c2c(S(=O)(=O)c3ccc(C)c(C)c3)cnc3ccc(F)cc23)CC1,-1.8%,-14.2%,-10.0%,-3.9%,-15.0%
COc1ccc(N/N=C/c2c(C(=O)O)ccc3ccccc23)cc1,4.47µM*,1.41µM*,?,1.8%,?
Cc1cc(C)cc(OC(=O)c2cc(-c3ccc4c(c3)OCCO4)on2)c1,nt,nt,?,-11.0%,-15.7%
Cc1ccc(-c2nnn3c2nc(NCC(C)c2ccccc2)c2ccccc23)cc1 (configuration not stated),nt,nt,-1.3%,-16.4%,?
Cc1oc(-c2ccccc2Cl)nc1CSCC(=O)O,7.94µM*,-126.5%,-12.2%,-7.8%,-4.3%
Cc1cccc(C(=O)NC2(C(F)(F)F)N=C(c3ccccc3)N(Cc3ccccc3)C2=O)c1 (configuration not stated),nt,nt,?,-5.7%,-9.7%
CCn1ccnc1CN(C)Cc1cn(-c2cc(C)ccc2C)nc1-c1ccccc1,-3.4%,3.5%,-9.9%,-3.6%,2.8%
COc1ccc(C(=O)NC(=S)Nc2ccccc2F)cc1,11.2µM*,4.47µM*,-5.1%,-13.4%,3.2%
CCOC(=O)C1=C(C)NC(=S)NC1/C=C/c1ccccc1 (configuration not stated),2µM*,1.78µM*,12.4%,6.2%,2.0%
CSc1nn(Cc2ccc(F)cc2)c(N)c1S(=O)(=O)c1ccc(Cl)cc1,nt,nt,-0.2%,?,?
COC(=O)C1=C(C)N(Cc2ccco2)C(=O)/C1=C\c1ccc([N+](=O)[O-])cc1,-3.6%,-2.8%,12.6µM*,?,?
COc1ccccc1OCCN1C(=O)S/C(=C\c2ccco2)C1=O,?,21.4%,?,-4.1%,-27.0%
COc1ccc(CCCO[C@@H](Cn2ccnc2)c2ccc(OC)cc2)cc1,31.6µM*,8.91µM*,?,-0.7%,-11.3%
O=C(Cc1cccc(C(F)(F)F)c1)NCC(c1ccco1)N1CCCCC1 (configuration not stated),1.1%,9.6%,-1.7%,-3.6%,2.2%
Oc1ccc(-c2n[nH]c(=S)n2Cc2ccccc2)cc1,nt,-7.7%[0.365 µM],-9.6%,-0.1%,-8.3%
CC#CC(=O)Nc1cc2c(Nc3ccc(F)c(Cl)c3)ncnc2cn1,4.4%,-1.3%,nt,nt,nt
CCCCC1C(=O)N(c2ccccc2)N(c2ccc(O)cc2)C1=O (configuration not stated),5.62µM*,4.47µM*,15.8µM*,?,-25.5%
CCOC(=O)N/N=C\c1ccc(-c2cc(Cl)ccc2Cl)o1,-19.1%,21.7%,-13.8%,0.1%,-23.4%
